Here are results for eight molecules from PubChem BioAssay (EPA / NIEHS).

For orientation: AC50 means the midpoint of the concentration-response curve, whichever way the signal moves.

Read-out in assay [1]: organic anion transporter (SLCO1B1), SLCO1B1 (gene 10599)
Kind of assay: CLD_SLCO1B1_24hr: CellzDirect (CLD) Gene Expression Assay for organic anion transporter (SLCO1B1) at 24 hours (AID 2283690). Put shortly:
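Primary human hepatocytes (two donor preparations) dosed daily for two days with chemicals at multiple concentrations, 0.2% DMSO vehicle. SLCO1B1 mRNA at 24 h measured by qNPA chemiluminescence; induction fitted relative to DMSO.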

Read-out in assay [2]: sulfotransferase (SULT2A), SULT2A1 (gene 6822)
Kind of assay: CLD_SULT2A_24hr: CellzDirect (CLD) Gene Expression Assay for sulfotransferase (SULT2A) at 24 hours (AID 2283694). Put shortly:
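Primary human hepatocytes from two donor preparations were dosed daily with fresh solutions, vehicle 0.2% DMSO. At 24 h, lysates went to quantitative nuclease protection (qNPA) with S1 digestion and chemiluminescent readout. Cytotoxicity was annotated from phase-contrast morphology.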

Read-out in assay [3]: glucuronosyltransferase (UGT1A1), UGT1A1 (gene 54658)
Kind of assay: CLD_UGT1A1_24hr: CellzDirect (CLD) Gene Expression Assay for glucuronosyltransferase (UGT1A1) at 24 hours (AID 2283696). In short, it runs like this: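 Primary human hepatocytes from two donor preparations were dosed (0.2% DMSO vehicle) and harvested at 24 h; UGT1A1 mRNA induction was quantified by chemiluminescent qNPA, fitted as gain relative to DMSO.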

Read-out in assay [4]: xenobiotic metabolism (CYP1A2), CYP1A2 (gene 1544)
Kind of assay: CLD_CYP1A2_48hr: CellzDirect (CLD) Gene Expression Assay for xenobiotic metabolism (CYP1A2) at 48 hours (AID 2283703). In short, it runs like this:
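Primary human hepatocytes from two donor preparations were dosed daily for two days at multiple concentrations in 0.2% DMSO vehicle. CYP1A2 mRNA was measured at 48 hours by chemiluminescent quantitative nuclease protection assay, with gain of signal fitted versus DMSO and cytotoxicity annotated from morphology.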

Read-out in assay [5]: Broad substrate specificity ATP-binding cassette transporter ABCG2 (Homo sapiens) (UniProt Q9UNQ0)
Put plainly: CLD_ABCG2_48hr: CellzDirect (CLD) Gene Expression Assay for ABC Transporter (ABCG2) at 48 hours (AID 2283704). Put shortly:
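Primary human hepatocytes from two donors, dosed daily for 2 days, 0.2% DMSO vehicle, several concentrations. ABCG2 mRNA at 48 h by qNPA chemiluminescence, gain fitted versus DMSO; cytotoxicity flagged by morphology.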

Read-out in assay [6]: organic anion transporter (SLCO1B1), SLCO1B1 (gene 10599)
Put plainly: CLD_SLCO1B1_48hr: CellzDirect (CLD) Gene Expression Assay for organic anion transporter (SLCO1B1) at 48 hours (AID 2283707). Put shortly:
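Primary human hepatocytes from two donor preparations dosed daily for two days with multiple concentrations, 0.2% DMSO vehicle. SLCO1B1 mRNA at 48 h by quantitative nuclease protection assay, chemiluminescence; gain-of-signal fitted versus DMSO.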

Read-out in assay [7]: alkyl and aryl transferase (GSTA2), GSTA2 (gene 2939)
Kind of assay: CLD_GSTA2_48hr: CellzDirect (CLD) Gene Expression Assay for alkyl and aryl transferase (GSTA2) at 48 hours (AID 2283708).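 Note: active means mRNA induction above DMSO vehicle baseline.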 Put shortly: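 Primary human hepatocytes dosed daily for two days (0.2% DMSO vehicle), harvested at 48 h. GSTA2 mRNA induction measured by quantitative nuclease protection assay with chemiluminescent imaging, fitted for gain of signal relative to DMSO.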

Read-out in assay [8]: glucuronosyltransferase (UGT1A1), UGT1A1 (gene 54658)
Put plainly: CLD_UGT1A1_48hr: CellzDirect (CLD) Gene Expression Assay for glucuronosyltransferase (UGT1A1) at 48 hours (AID 2283709).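 Note: actives increase expression relative to DMSO so potency refers to induction.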 Put shortly:
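Human primary hepatocytes dosed daily for two days (0.2% DMSO vehicle), harvested at 48 h. UGT1A1 mRNA induction measured by quantitative nuclease protection assay with chemiluminescence; gain of signal versus DMSO; cytotoxicity flagged from morphology.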

Read-out in assay [9]: sulfotransferase (SULT2A), SULT2A1 (gene 6822)
Kind of assay: CLD_SULT2A_48hr: CellzDirect (CLD) Gene Expression Assay for sulfotransferase (SULT2A) at 48 hours (AID 2283710).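 Note: hits raise SULT2A1 transcript above the 0.2% DMSO vehicle baseline.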 In short, it runs like this:
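Primary human hepatocytes (two donor preparations) dosed daily for two days with chemicals at multiple concentrations, vehicle 0.2% DMSO; SULT2A1 mRNA induction at 48 h by quantitative nuclease protection assay, chemiluminescent read-out, fitted for gain of signal versus DMSO.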

Read-out in assay [10]: Glyceraldehyde-3-phosphate dehydrogenase (Homo sapiens) (UniProt P04406)
Kind of assay: CLD_GAPDH_48hr: CellzDirect (CLD) Gene Expression Assay for Baseline Control (Glyceraldehyde 3-phosphate dehydrogenase) at 48 hours (AID 2283706).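 Note: active means higher GAPDH mRNA than DMSO vehicle.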 In short, it runs like this: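 Primary human hepatocytes dosed daily for two days with fresh chemical at multiple concentrations, 0.2% DMSO vehicle; GAPDH mRNA measured at 48 h by quantitative nuclease protection assay with chemiluminescence, fitted upward relative to DMSO as background control.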

The nature of assay [11]: CEETOX_H295R_MTT_cell_viability: Viability Assessment in the CeeTox HT-H295R MTT Assay (AID 2283718; active = hit-call score of the fitted dose curve at least 0.9, where 1 is the maximum; inactive = score below 0.9). In short, it runs like this:
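MTT reduction (0.5 mg/ml, 4 h at 37 C; absorbance at 570 and 650 nm) gave viability as background-corrected percent change versus controls. H295R cells had 48 h forskolin (10 uM) prestimulation, then 48 h chemical exposure at 0.1% DMSO.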

Read-out in assay [12]: ABC Transporter (ABCB1), ABCB1 (gene 5243)
Put plainly: CLD_ABCB1_48hr: CellzDirect (CLD) Gene Expression Assay for ABC Transporter (ABCB1) at 48 hours (AID 2283695). Put shortly: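 Primary human hepatocytes from two donor preparations dosed daily on two consecutive days with 0.2% DMSO vehicle. Harvest at 48 h. ABCB1 mRNA quantified by qNPA with chemiluminescence and fitted for gain of signal versus DMSO.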

Read-out in assay [13]: Cytochrome P450 2B6 (Homo sapiens) (UniProt P20813)
Put plainly: CLD_CYP2B6_48hr: CellzDirect (CLD) Gene Expression Assay for xenobiotic metabolism (CYP2B6) at 48 hours (AID 2283699).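 Note: actives raise transcript level above DMSO so potency reflects induction.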 Put shortly:
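Primary human hepatocytes dosed daily for two days over multiple concentrations, 0.2% DMSO vehicle; CYP2B6 mRNA quantified at 48 h by qNPA chemiluminescence. Induction fitted as gain of signal versus DMSO; cytotoxicity annotated by morphology.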

A short description of assay [14]: STM_H9_OrnithineISnorm_perc: Stemina devTOX quickPredict H9 human embryonic stem cell (hESC)-based Assay for Ornithine (ORN) Metabolite Biomarker, Normalized (AID 2283712; active = hit-call score of the fitted dose curve at least 0.9, where 1 is the maximum; inactive = score below 0.9;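 note: ornithine released into spent medium during last day measured by mass spectrometry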). Put shortly: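 H9 human embryonic stem cells kept pluripotent receive test chemical over 72 h, refreshed daily by media exchange. Media from the closing 24 h is deproteinized and analysed by UPLC-HRMS on an amide column; ornithine signal is scaled to labelled standard and vehicle.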

The nature of assay [15]: STM_H9_CystineISnorm_perc: Stemina devTOX quickPredict H9 human embryonic stem cell (hESC)-based Assay for Cystine (CYSS) Metabolite Biomarker, Normalized (AID 2283713; active = hit-call score of the fitted dose curve at least 0.9, where 1 is the maximum; inactive = score below 0.9). In short, it runs like this: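 H9 hESC, pluripotent; compound 72h, re-dosed q24h with medium change. Last-24h medium → 40% acetonitrile deproteinization → UPLC-HRMS. CYSS area / C13-CYSS standard, then % of 0.1% DMSO median.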

Assay [16] is described as follows: STM_H9_OrnCyssISnorm_ratio: Stemina devTOX quickPredict H9 human embryonic stem cell (hESC)-based Assay for Ornithine (ORN):Cystine (CYSS) Ratio (AID 2283714). In short, it runs like this: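 Steps: H9 hESCs in pluripotent state dosed 72h, medium plus compound renewed every 24h; conditioned medium from the final 24h deproteinized in 40% acetonitrile; ORN and CYSS quantified by UPLC-HRMS with C13 spike-ins; ratio relative to vehicle.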

Read-out in assay [17]: Cytochrome P450 3A4 (Homo sapiens) (UniProt P08684)
Put plainly: CLD_CYP3A4_48hr: CellzDirect (CLD) Gene Expression Assay for xenobiotic metabolism (CYP3A4) at 48 hours (AID 2283698). In short, it runs like this:
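Primary human hepatocytes from two donor preparations dosed daily for two days with multiple chemical concentrations, 0.2% DMSO vehicle. CYP3A4 mRNA at 48 h by quantitative nuclease protection assay, chemiluminescence, positive fit versus DMSO; cytotoxicity flagged morphologically.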

Each structure is given as a SMILES string. Inconclusive results are not listed. A structure can be active in one record and inactive in another. Calls of active or inactive are those of the source. Rule for the calls, unless noted: active = hit-call score of the fitted dose curve at least 0.9, where 1 is the maximum; inconclusive = response in the unintended direction; inactive = score below 0.9.

Sequence of Broad substrate specificity ATP-binding cassette transporter ABCG2 (Homo sapiens) (Q9UNQ0 whole entry, looked up): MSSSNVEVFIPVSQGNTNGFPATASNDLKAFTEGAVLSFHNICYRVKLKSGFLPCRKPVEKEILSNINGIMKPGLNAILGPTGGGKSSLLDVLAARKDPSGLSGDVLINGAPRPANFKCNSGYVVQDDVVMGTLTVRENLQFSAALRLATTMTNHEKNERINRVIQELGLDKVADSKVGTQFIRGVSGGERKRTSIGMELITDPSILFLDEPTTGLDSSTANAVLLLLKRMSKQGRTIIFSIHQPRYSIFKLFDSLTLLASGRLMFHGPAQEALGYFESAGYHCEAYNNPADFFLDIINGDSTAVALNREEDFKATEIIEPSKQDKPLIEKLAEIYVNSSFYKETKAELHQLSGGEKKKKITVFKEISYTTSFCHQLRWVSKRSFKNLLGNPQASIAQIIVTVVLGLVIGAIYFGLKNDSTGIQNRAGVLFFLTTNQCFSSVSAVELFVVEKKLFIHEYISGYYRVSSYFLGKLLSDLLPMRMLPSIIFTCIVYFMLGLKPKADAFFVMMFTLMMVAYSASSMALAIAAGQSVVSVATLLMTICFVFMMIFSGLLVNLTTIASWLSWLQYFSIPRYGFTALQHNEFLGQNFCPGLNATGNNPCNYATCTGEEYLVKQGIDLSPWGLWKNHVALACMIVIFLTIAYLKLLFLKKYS
Sequence of Glyceraldehyde-3-phosphate dehydrogenase (Homo sapiens) (P04406 whole entry, looked up): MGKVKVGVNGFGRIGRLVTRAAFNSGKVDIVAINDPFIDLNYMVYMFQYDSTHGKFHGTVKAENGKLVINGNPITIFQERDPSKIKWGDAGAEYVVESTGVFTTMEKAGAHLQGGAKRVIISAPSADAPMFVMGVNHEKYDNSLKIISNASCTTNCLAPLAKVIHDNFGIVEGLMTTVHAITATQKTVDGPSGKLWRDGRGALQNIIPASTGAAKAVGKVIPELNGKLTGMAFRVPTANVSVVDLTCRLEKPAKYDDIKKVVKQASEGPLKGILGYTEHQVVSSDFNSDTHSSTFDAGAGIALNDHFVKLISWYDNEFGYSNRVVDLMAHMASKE
Sequence of Cytochrome P450 3A4 (Homo sapiens) (P08684 whole entry, looked up): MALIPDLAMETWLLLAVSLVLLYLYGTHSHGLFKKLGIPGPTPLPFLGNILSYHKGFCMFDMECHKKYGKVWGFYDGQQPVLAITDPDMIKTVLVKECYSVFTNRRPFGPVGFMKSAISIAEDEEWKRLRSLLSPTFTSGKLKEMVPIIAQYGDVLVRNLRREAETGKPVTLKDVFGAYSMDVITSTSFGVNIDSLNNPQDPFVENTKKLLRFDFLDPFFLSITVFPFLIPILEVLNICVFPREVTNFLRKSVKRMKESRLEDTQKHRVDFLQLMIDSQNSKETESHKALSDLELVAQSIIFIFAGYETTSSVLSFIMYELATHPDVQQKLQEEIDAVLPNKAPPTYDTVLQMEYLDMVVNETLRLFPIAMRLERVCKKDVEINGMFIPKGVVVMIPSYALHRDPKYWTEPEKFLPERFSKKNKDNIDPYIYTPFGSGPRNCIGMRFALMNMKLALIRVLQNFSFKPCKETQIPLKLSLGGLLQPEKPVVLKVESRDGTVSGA

Regarding `CCOP(=O)(SC(C)CC)N1CCSC1=O` (stereo unspecified), the molecule was classed as inactive in assay [1], in [2], in assay [3], in [5], in assay [6] and in assay [7]. The result in assay [8] and in [9] was inactive. In assay [4], the AC50 is 4.51 µM (active).

Regarding `Nc1nc(N)nc(NC2CC2)n1`, the call in [1], in assay [2], in assay [10], in assay [7] and in assay [11] was inactive.

For `CCOP(=S)(OCC)Oc1ccc2c(C)c(Cl)c(=O)oc2c1`, the molecule was classed as inactive in assay [1], in assay [2], in [12], in assay [5], in assay [7] and in assay [8]. For the same molecule, the call in assay [9], in assay [15], in [16] and in assay [11] was inactive. Besides, the AC50 in assay [13] was 1.01 µM (active); in assay [4], 0.414 µM (active); in assay [14] it was 50 µM (active).

In the case of `CCc1cccc(CC)c1N(COC)C(=O)CCl`, the result in assay [1], in [2], in assay [4], in assay [5], in assay [6] and in assay [8] was inactive. Besides, the AC50 in assay [13] was 3.01 µM (active); in [7], 32.1 µM (active).

Take `CN(C)[C@@H]1C(=O)C(C(N)=O)=C(O)[C@@]2(O)C(=O)C3=C(O)c4c(O)cccc4[C@@](C)(O)[C@H]3[C@H](O)[C@@H]12`: the outcome in assay [1], in [2], in [13], in assay [4], in assay [10] and in assay [6] was inactive. Further, the result in assay [7], in assay [9], in assay [14], in assay [15], in assay [16] and in assay [11] was inactive. The values for the AC50 in assay [14] and in assay [15] were 50 µM (active) and 11.6 µM (active), respectively.

With `CC(=NC#N)N(C)Cc1ccc(Cl)nc1`, the molecule was called inactive in assay [1], in assay [2], in assay [17], in assay [13], in assay [4] and in assay [10]. Besides, the outcome in assay [6], in assay [7], in [8] and in assay [9] was inactive.

On to `CNC(=O)ON=C(C)SC`, for which the result in assay [1], in assay [12], in assay [4], in assay [10], in assay [7] and in assay [8] was inactive. The result in [9] and in [11] was inactive.

`CCOP(=O)(OCC)Oc1cc(C)nc(C(C)C)n1`: the molecule was called inactive in [1], in assay [2], in [5], in assay [10], in assay [6] and in [7]. For the same molecule, the molecule was called inactive in [8]. The concentration at half-maximal activity (AC50) in [4] is 11.6 µM (active); in assay [9] it was 4.2 µM (active).
